Source: PubChem BioAssay (NCI)
The panel holds about 83,000 compounds, 20% with a hit somewhere; the sample as a whole holds those more often.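 A percent growth of 40 corresponds to 60% growth inhibition; 0 means no net growth; -100 means all cells died. Active threshold: below 10.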 Unmarked numbers belong to inactive results. Calls of active or inactive are those of the source.

Assays:
Assay in all cases: NCI-60 one-dose screen, 48 h (100 = growth as untreated, 0 = no growth, -100 = all killed)
Conditions in all cases: 10 µM unless noted
HCT-15 colon = system: HCT-15 colon
HT29 colon = system: HT29 colon
SNB-75 CNS = system: SNB-75 CNS
SNB-19 CNS = system: SNB-19 CNS
U251 CNS = system: U251 CNS
PC-3 prostate = system: PC-3 prostate
SK-MEL-5 melanoma = system: SK-MEL-5 melanoma
UACC-62 melanoma = system: UACC-62 melanoma
LOX IMVI melanoma = system: LOX IMVI melanoma
SK-MEL-28 melanoma = system: SK-MEL-28 melanoma

Compound | growth (HCT-15 colon) | growth (HT29 colon) | growth (SNB-75 CNS) | growth (SNB-19 CNS) | growth (U251 CNS) | growth (PC-3 prostate) | growth (SK-MEL-5 melanoma) | growth (UACC-62 melanoma) | growth (LOX IMVI melanoma) | growth (SK-MEL-28 melanoma)
CC(C)SC1=NC(=C(C(=N1)NC2=ClC=CC=C2)C#N)C3=CC=CC=C3 | 63% | 80.5% | 26.5% | 69.5% | 49.7% | 78.2% | 91.2% | 84% | 70% | 87.7%
COc1cc2c3c(n(CCCN4CCCC4)c(=O)c2cc1OC)-c1cc2c(cc1C3=O)OCO2 | -61.7% (active) | -76% (active) | -74.6% (active) | -48.9% (active) | -96.2% (active) | -64.5% (active) | 87.5% | 73.9% | -80.1% (active) | -74.1% (active)
COc1ccc2c(c1)oc1c3[nH]c4ccccc4c3c3c(c21)C(=O)N(O)C3=O | 50.5% | 38.3% | 39.7% | 32.6% | 15.7% | 45.4% | -22.1% (active) | 12.4% | -76% (active) | 76.3%
CC(=O)C1=NN(c2ccc(Cl)cc2)C(=O)CN1C | 100% | 102% | 106% | 103% | 97.6% | 98.1% | 102% | 97.7% | 98.3% | 102%
CCCCCCNC(=O)Oc1ccc(/C(=C(\C)c2ccc(OC)cc2)c2ccc(OCCN(C)C)cc2)cc1 | 30.8% | 15.8% | 77.2% | 74.9% | 58.8% | 66.2% | 69.9% | 89.4% | -48.5% (active) | 76.2%
CCc1ccc(NC(=O)N[C@@H](Cc2cccc(F)c2)C(=O)N[C@@H]2C(=O)N3CCC[C@H]3C(=O)N3CCCC[C@H]3C(=O)N[C@@H](C)C(=O)N3C[C@H](C)C[C@H]3C(=O)O[C@H]2C)c(F)c1 | 11.6% | 20.1% | 20.8% | 27.5% | 31.1% | 15.1% | -20.9% (active) | 21.1% | 14.1% | 36.1%
IP(CCCCCCCCCCSc1n(Cc2ccc3ccccc3c2)c(-c2ccccc2)c(-c2ccccc2)[n+]1Cc1ccc2ccccc2c1)(c1ccccc1)(c1ccccc1)c1ccccc1 | -68.3% (active) | -59.4% (active) | -52.6% (active) | -84.8% (active) | -68.5% (active) | -80.4% (active) | -98.3% (active) | -73.6% (active) | -78.1% (active) | -83.7% (active)
C/C(Cc1ccc(Cl)cc1)=C(/c1ccccc1)c1ccc(OCCN)cc1 | 101% | 102% | 98.2% | 92.9% | 100% | 99% | 99.1% | 91.7% | 98% | 96%
CCN(CC)c1ccc2cc(C(=O)NCCOCCOCCOCCn3cc(CCC(=O)Nc4ccc(C(=O)c5ccc(NC(=O)OC(C)(C)C)cc5)cc4)nn3)c(=O)oc2c1 | 72.7% | 77.9% | 94.6% | 75.7% | 69.8% | 39.4% | -17.2% (active) | 32.1% | 26.7% | 82.6%
COc1cc(-c2noc(C[C@@H](NC(=O)OCc3ccccc3)C(C)C)n2)cc(OC)c1OC | 97.4% | 104% | 76.3% | 89.6% | 98.4% | 97% | 99.3% | 88.4% | 101% | 100%
COC(=O)c1nc(-c2ccc(C)cc2)oc1S(=O)(=O)N1CCN(c2oc(-c3ccccc3)nc2C#N)CC1 | 98.6% | 111% | 100% | 94.6% | 99.4% | 99% | 100% | 92% | 89.7% | 99.6%
CC(=O)NC(C)(C)C(=O)N1CCC[C@H]1C(=O)NC(C)(C)C(=O)N[C@@H](C)C(=O)NC(C)(C)C(=O)NC(C)(C)C(=O)N[C@@H](CCC(N)=O)C(=O)NC(C)(C)C(=O)N[C@H](C(=O)NC(C)(C)C(=O)NCC(=O)N[C@@H](CC(C)C)C(=O)NC(C)(C)C(=O)N1CCC[C@H]1C(=O)N[C@H](C(=O)NC(C)(C)C(=O)NC(C)(C)C(=O)N[C@@H](CCC(N)=O)C(=O)N[C@@H](CCC(N)=O)C(=O)N[C@H](CO)Cc1ccccc1)C(C)C)C(C)C | 98.8% [4.25 µM] | 27.4% [4.25 µM] | 18.6% [4.25 µM] | 19.1% [4.25 µM] | 21.8% [4.25 µM] | 14.9% [4.25 µM] | -45.7% [4.25 µM] (active) | 35% [4.25 µM] | 18.6% [4.25 µM] | 32.1% [4.25 µM]
